In PubChem BioAssay AID1159580 (chemical genetic matrix, 2015):
Where “and” joins values, the source holds several entries; their conditions need not be identical. Identical values can stand only once. Out of some 5,500 compounds screened, about 2,000 (36%) were called active. Roughly 18% stayed inconclusive and do not appear here. Cut-off read from the data, not from the text of the source: active = normalized growth mostly below about 0.91 (no sharp cut-off); inconclusive = no clear call, values can overlap the other calls; inactive = mostly above about 0.92. Some of the results follow.

Experiment: chemical genetic growth profiling, strain panel (AID 1159580);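 note: tested at 20 µM; growth read once vehicle control cultures reached saturation at 30 °C; 1 = growth at the plate median or of vehicle wells; lower values mean less growth of the strain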
Details: S. cerevisiae deletion strains, growth OD

Measured: normalized growth

CN(C(=O)CN(CCO)CC(=O)N(C)C(C)(C)Cc1ccccc1)C(C)(C)Cc1ccccc1
inactive: locus YAL021C, strain ccr4, hits give low values 1.01 | locus YAL026C, strain drs2, hits give low values 1.02 | locus YAL030W, strain snc1, hits give low values 1 | locus YBL061C, strain skt5, hits give low values 1.01 | locus YBR009C, strain hhf1, hits give low values 1.01 | locus YBR021W, strain FUR4, hits give low values 0.985 | locus YBR023C, strain chs3, hits give low values 1.01 | locus YBR171W, strain sec66, hits give low values 1.04 | locus YBR229C, strain ROT2, hits give low values 0.993 | locus YBR231C, strain swc5, hits give low values 1 | locus YBR279W, strain paf1, hits give low values 1.01 | locus YCL011C, strain gbp2, hits give low values 1.01 | locus YCL016C, strain dcc1, hits give low values 1.01 | locus YCL029C, strain bik1, hits give low values 0.97 | locus YCL061C, strain MRC1, hits give low values 1.02 | locus YCL069W, strain vba3, hits give low values 1.01 | locus YCR088W, strain abp1, hits give low values 1.01 | locus YDL005C, strain med2, hits give low values 1 | locus YDL035C, strain GPR1, hits give low values 0.954 | locus YDL040C, strain nat1, hits give low values 1 | locus YDL074C, strain BRE1, hits give low values 0.978 | locus YDL101C, strain DUN1, hits give low values 1 | locus YDL134C, strain PPH21, hits give low values 0.983 | locus YDL185W, strain tfp1, hits give low values 0.954 | locus YDL192W, strain arf1, hits give low values 0.98 | locus YDR001C, strain nth1, hits give low values 1.01 | locus YDR069C, strain doa4, hits give low values 1.01 | locus YDR101C, strain arx1, hits give low values 1 | locus YDR137W, strain rgp1, hits give low values 1.07 | locus YDR159W, strain sac3, hits give low values 0.998 | locus YDR162C, strain NBP2, hits give low values 0.957 | locus YDR195W, strain ref2 0.995 | locus YDR297W, strain sur2, hits give low values 1 | locus YDR318W, strain mcm21, hits give low values 0.979 | locus YDR334W, strain swr1, hits give low values 1.02 | locus YDR335W, strain msn5, hits give low values 1.01 | locus YDR388W, hits give low values 0.979 | locus YDR392W, strain spt3, hits give low values 0.981 | locus YDR502C, strain sam2, hits give low values 0.981 | locus YEL003W, strain gim4, hits give low values 1.01 | locus YEL037C, strain rad23, hits give low values 1.02 | locus YEL061C, strain CIN8 (second series), hits give low values 1.02 | locus YEL061C, strain CIN8, hits give low values 0.997 | locus YER015W, strain faa2, hits give low values 1.02 | locus YER016W, strain bim1, hits give low values 1.03 | locus YER110C, hits give low values 0.976 | locus YER111C, strain swi4, hits give low values 1.02 | locus YER155C, strain BEM2 (second series), hits give low values 1.02 | locus YER155C, strain BEM2, hits give low values 0.994 | locus YER167W, strain BCK2, hits give low values 0.987 | locus YFR010W, strain ubp6, hits give low values 1.01 | locus YGL078C, strain dbp3, hits give low values 0.983 | locus YGL086W, strain mad1, hits give low values 0.979 | locus YGL167C, strain pmr1, hits give low values 1.01 | locus YGL173C, strain kem1, hits give low values 1.02 | locus YGL227W, strain vid30, hits give low values 1.02 | locus YGL240W, strain doc1, hits give low values 0.986 | locus YGL248W, strain PDE1, hits give low values 1.01 | locus YGL253W, strain hxk2, hits give low values 1.03 | locus YGR078C, strain PAC10, hits give low values 1 | locus YGR135W, strain pre9, hits give low values 0.973 | locus YGR229C, strain SMI1, hits give low values 0.98 | locus YGR252W, strain gcn5, hits give low values 1.01 | locus YHR013C, strain ard1, hits give low values 1.04 | locus YHR027C, strain rpn1, hits give low values 1.02 | locus YHR030C, strain SLT2, hits give low values 0.985 and 0.989 | locus YHR079C, strain IRE1 (second series), hits give low values 0.975 | locus YHR079C, strain IRE1, hits give low values 0.98 | locus YHR094C, strain hxt1, hits give low values 0.99 | locus YHR129C, strain ARP1, hits give low values 0.992 | locus YHR142W, strain chs7, hits give low values 1.02 | locus YHR200W, strain rpn10, hits give low values 0.971 | locus YIL066C, strain RNR3, hits give low values 0.996 | locus YIL073C, strain SPO22, hits give low values 1.14 | locus YIL125W, strain kgd1, hits give low values 0.988 | locus YIR030C, strain dcg1, hits give low values 0.976 | locus YJL092W, strain hpr5, hits give low values 1.01 | locus YJL095W, strain BCK1 (second series), hits give low values 1.01 | locus YJL095W, strain BCK1, hits give low values 1.01 | locus YJL115W, strain asf1, hits give low values 1.02 | locus YJL129C, strain trk1, hits give low values 1.02 | locus YJL134W, strain LCB3, hits give low values 0.986 | locus YJL154C, strain vps35, hits give low values 1.01 | locus YJL164C, strain tpk1, hits give low values 1 | locus YJL166W, strain qcr8, hits give low values 1.01 | locus YJL168C, strain set2, hits give low values 0.989 | locus YJL187C, strain SWE1 (second series), hits give low values 1.01 | locus YJL187C, strain SWE1, hits give low values 1.01 | locus YJR043C, strain POL32, hits give low values 0.962
